Our source for the growth values is PubChem BioAssay (NCI).

Molecules are shown by their SMILES. This is part of a sample that, as a whole, favours compounds with a hit. Of some 83,000 tested, about 20% had one in any assay.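 48-hour exposure, single concentration, 96-well plates; percent growth endpoint where 0 means no net growth. Active: below 10.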 Values without a mark were called inactive. Activity calls are given as the source filed them.

Test systems include HCT-15 colon; HT29 colon; SNB-75 CNS; SNB-19 CNS; U251 CNS; PC-3 prostate; SK-MEL-5 melanoma; UACC-62 melanoma; LOX IMVI melanoma; SK-MEL-28 melanoma; SK-MEL-2 melanoma; EKVX NSCLC; SN12C renal; UO-31 renal; TK-10 renal; ACHN renal; CAKI-1 renal; A498 renal; CCRF-CEM leukemia; MOLT-4 leukemia.
Holding throughout (assay): NCI-60 one-dose screen, 48 h (100 = growth as untreated, 0 = no growth, -100 = all killed)
What all share (conditions): 10 µM unless noted

Turning to `N#Cc1cccc(-c2nc3ccccn3c2NCCN2CCOCC2)c1`, the growth in the assay with HCT-15 colon is 105%; with HT29 colon, 92.8%; with SNB-75 CNS, 71.1%; in the assay on SNB-19 CNS, 100%; in the assay on U251 CNS it was 98.2%; in the assay on PC-3 prostate, 89.5%. The growth with SK-MEL-5 melanoma is 104%; with UACC-62 melanoma, 95.5%; in the assay on LOX IMVI melanoma it was 92.5%; with SK-MEL-28 melanoma it was 107%; in the assay with SK-MEL-2 melanoma it was 100%; in the assay with EKVX NSCLC, 104%. Besides, the growth in the assay with SN12C renal is 96%; with UO-31 renal it was 73.3%; in the assay on TK-10 renal, 101%; in the assay on ACHN renal, 98.3%; in the assay with CAKI-1 renal, 85.1%; in the assay on A498 renal, 99.1%. Besides, the growth in the assay with CCRF-CEM leukemia was 92.5%; with MOLT-4 leukemia it was 96.5%.

With `CC(C)n1nc(C#Cc2cccc(O)c2)c2c(N)ncnc21`, the growth is -11.2% (active) in the assay on HCT-15 colon; -17.7% (active) in the assay on HT29 colon; -84.7% (active) in the assay on SNB-75 CNS; -21.4% (active) with SNB-19 CNS; -37.1% (active) in the assay on U251 CNS; -11.8% (active) in the assay on PC-3 prostate. Also, the growth is -91.8% (active) in the assay on SK-MEL-5 melanoma; -88.9% (active) with UACC-62 melanoma; -92.4% (active) in the assay with LOX IMVI melanoma; -47.5% (active) in the assay on SK-MEL-28 melanoma; -76.9% (active) with SK-MEL-2 melanoma; -27.1% (active) in the assay on EKVX NSCLC. In addition, the growth is -44.3% (active) in the assay on SN12C renal; -63.4% (active) in the assay on UO-31 renal; -87.4% (active) with TK-10 renal; -47.3% (active) with ACHN renal; -66.8% (active) in the assay on CAKI-1 renal; -84.9% (active) with A498 renal. In addition, the growth is -21% (active) with CCRF-CEM leukemia and -36.1% (active) in the assay on MOLT-4 leukemia.

Consider `Nc1ccc2c(S(=O)(=O)O)ccc(S(=O)(=O)O)c2c1`, for which the growth in the assay with HCT-15 colon was 105%; in the assay with HT29 colon, 105%; in the assay on SNB-75 CNS it was 92%; with SNB-19 CNS it was 93.5%; in the assay with U251 CNS, 99.5%; with PC-3 prostate, 91.9%. Further, the growth is 93.5% in the assay with SK-MEL-5 melanoma; 90.5% in the assay with UACC-62 melanoma; 98.1% in the assay with LOX IMVI melanoma; 116% in the assay with SK-MEL-28 melanoma; 103% with SK-MEL-2 melanoma; 103% with EKVX NSCLC. Besides, the growth was 95.3% in the assay with SN12C renal; 81.6% in the assay on UO-31 renal; 108% in the assay on TK-10 renal; 96.4% in the assay with ACHN renal; 95.6% with CAKI-1 renal; 116% with A498 renal. The growth is 56.5% in the assay with CCRF-CEM leukemia and 80.3% in the assay with MOLT-4 leukemia.

Take `C[C@@H]1CC[C@@H]2[C@@H]1[C@H](OC(=O)/C=C/c1ccccc1)[C@]1(C3CCCCC3)C[C@@H](NC(=O)CO)[C@@]2(C)O1`: the growth in the assay with HCT-15 colon is 99%; in the assay on HT29 colon it was 86%; in the assay on SNB-75 CNS, 85%; with SNB-19 CNS, 104%; in the assay on U251 CNS it was 111%; in the assay with PC-3 prostate it was 94%. The growth in the assay on SK-MEL-5 melanoma was 104%; in the assay with UACC-62 melanoma, 97%; with LOX IMVI melanoma it was 100%; in the assay with SK-MEL-28 melanoma it was 98.8%; in the assay with SK-MEL-2 melanoma, 95.9%; in the assay on EKVX NSCLC, 98.4%. Moreover, the growth was 59.2% with SN12C renal; 72.1% with UO-31 renal; 92.3% in the assay on TK-10 renal; 50.2% with ACHN renal; 91.7% in the assay with CAKI-1 renal; 44.9% with A498 renal. Also, the growth is 99.2% in the assay with CCRF-CEM leukemia and 88.9% with MOLT-4 leukemia.

Turning to `CS(=O)(=O)c1ccc(-c2[nH]c3ccc(F)cc3c2/C=N/O)cc1`, the growth was 98.4% in the assay with HCT-15 colon; 93.7% in the assay with HT29 colon; 69.2% in the assay on SNB-75 CNS; 103% in the assay with SNB-19 CNS; 91.2% with U251 CNS; 79.4% in the assay with PC-3 prostate. Further, the growth in the assay with SK-MEL-5 melanoma was 103%; in the assay with UACC-62 melanoma, 91.2%; in the assay with LOX IMVI melanoma, 95.3%; in the assay with SK-MEL-28 melanoma, 108%; in the assay with SK-MEL-2 melanoma, 94.9%; with EKVX NSCLC, 98.4%. The growth with SN12C renal was 99.1%; in the assay with UO-31 renal, 82.5%; in the assay on TK-10 renal, 99.4%; in the assay on ACHN renal it was 97%; with CAKI-1 renal it was 81.4%; with A498 renal, 99.2%. For the same compound, the growth with CCRF-CEM leukemia and with MOLT-4 leukemia was 92.9% in each case.

Turning to `Cc1nc(Nc2ccc(N)cc2)c2ccccc2n1`, the growth is 89.4% in the assay with HCT-15 colon; 88.9% in the assay on HT29 colon; 103% with SNB-75 CNS; 97.7% with SNB-19 CNS; 99.1% with U251 CNS; 91% with PC-3 prostate. Besides, the growth was 91.9% in the assay with SK-MEL-5 melanoma; 98.5% with UACC-62 melanoma; 90.7% in the assay with LOX IMVI melanoma; 114% in the assay with SK-MEL-28 melanoma; 101% in the assay with SK-MEL-2 melanoma; 101% with EKVX NSCLC. Further, the growth was 93.1% in the assay on SN12C renal; 81.4% in the assay with UO-31 renal; 110% in the assay with TK-10 renal; 80.1% in the assay with ACHN renal; 91.2% in the assay on CAKI-1 renal; 97.3% with A498 renal. Moreover, the growth in the assay on CCRF-CEM leukemia is 86.2%; in the assay on MOLT-4 leukemia it was 100%.

With `CNC1(C#N)CCN(Cc2ccccc2)CC1`, the growth with HCT-15 colon was 104%; with HT29 colon it was 102%; with SNB-75 CNS it was 81.5%; with SNB-19 CNS it was 99.8%; in the assay on U251 CNS it was 108%; in the assay with PC-3 prostate, 97.6%. The growth was 116% in the assay with SK-MEL-5 melanoma; 92.5% with UACC-62 melanoma; 102% with LOX IMVI melanoma; 136% with SK-MEL-28 melanoma; 93.2% in the assay with SK-MEL-2 melanoma; 90.2% in the assay with EKVX NSCLC. The growth in the assay with SN12C renal was 93.9%; in the assay with UO-31 renal it was 80.9%; in the assay on TK-10 renal, 272%; in the assay on ACHN renal it was 101%; in the assay with CAKI-1 renal it was 72.7%; in the assay on A498 renal, 110%. Further, the growth in the assay on CCRF-CEM leukemia was 108%; in the assay on MOLT-4 leukemia it was 170%.

For `O=S(=O)(NCCNc1cc(-c2c(-c3cccc(O)c3)nc3sccn23)ccn1)c1ccc(Cl)cc1`, the growth was 53.2% in the assay on HCT-15 colon; 65.7% in the assay with HT29 colon; 8.44% (active) in the assay with SNB-75 CNS; 72.7% with SNB-19 CNS; 65.9% in the assay with U251 CNS; 49.3% in the assay with PC-3 prostate. The growth in the assay on SK-MEL-5 melanoma is 30.7%; with UACC-62 melanoma, 64.8%; in the assay with LOX IMVI melanoma, 63.2%; with SK-MEL-28 melanoma, 95.7%; in the assay with SK-MEL-2 melanoma it was 79%; in the assay with EKVX NSCLC it was 62.1%. For the same compound, the growth in the assay with SN12C renal is 52.8%; in the assay with UO-31 renal, 3.45% (active); in the assay with TK-10 renal it was 84.2%; with ACHN renal, 61.2%; in the assay with CAKI-1 renal it was 36.1%; in the assay with A498 renal it was 57.1%. Moreover, the growth in the assay with CCRF-CEM leukemia was 40.1%; with MOLT-4 leukemia, 33.9%.
